According to PubChem BioAssay (Tox21):
Inconclusive results are not listed. Calls of active or inactive are those of the source. Unless noted, calls follow the shape of the dose curve; as a rule, active = well fitted curve in the direction sought with a large enough effect in the repeat runs; inconclusive = weak or mixed curves; inactive = no such curve, though single readings can be large; an effect the other way counts as inactive or inconclusive.

Assays:
[1] = qHTS assay to identify small molecule agonists of the vitamin D receptor (VDR) signaling pathway - cell viability counter screen (AID 743224); also: series mostly up to about 63 µM; % is scaled to controls: 0 for no effect and ±100 for the full control effect; nearly all actives have a fitted effect of over 50% in size
How it was run: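 Cells: VDR-bla, 2,000/well, settled 4 h. Treatment: compounds in DMSO, 16 h, 37C/5% CO2. Readout: CellTiter-Glo luminescence after 30 min RT.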

[2] = qHTS assay to identify small molecule antagonists of the vitamin D receptor (VDR) signaling pathway - cell viability counter screen (AID 743225); also: % is scaled to controls: 0 for no effect and ±100 for the full control effect; nearly all actives have a fitted effect of over 50% in size
How it was run: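 VDR-UAS-bla HEK 293T cells were plated and incubated 4 h at 37C, then dosed with compound plus 3 nM (final) 1-alpha,25-dihydroxyvitamin D3 for 16 h. After the 2 h beta-lactamase read, viability in the same wells was read as CellTiter-Glo luminescence after 30 min at room temperature.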

[3] = qHTS assay to identify small molecule agonists of the NFkB signaling pathway - cell viability counter screen (AID 1159515; calls by dose curve; also: series mostly up to about 61 µM; % is scaled to controls: 0 for no effect and ±100 for the full control effect; nearly all actives have a fitted effect of over 55% in size)
How it was run: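 Cells are seeded (2,000 NFkB-bla ME-180 per well), rested overnight, and dosed with DMSO-dissolved compounds for 5 hr at 37 C. Viability is then read by CellTiter-Glo luminescence after 30 min at room temperature.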

[4] = qHTS assay to identify small molecule agonists of the endoplasmic reticulum stress response signaling pathway (AID 1159516; active = well fitted activation curve with a large enough effect in the signal ratio in the repeat runs, not every such curve was filed as active; the % refers to the signal ratio; also: potency is read from the fitted curve at half-maximal effect; as to activation: % is scaled to controls: 0 for no effect and ±100 for the full control effect)
How it was run: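 Cells are seeded at 1,500 per well and incubated overnight. Compounds in DMSO are added for 5 hr at 37 C, then beta-lactamase FRET substrate for 2 hr at room temperature, and fluorescence at 460 and 530 nm is measured.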

[5] = qHTS assay to identify small molecule agonists of the endoplasmic reticulum stress response signaling pathway - cell viability counter screen (AID 1159517; calls by dose curve;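 also: HeLa cells carrying an ER stress response element beta-lactamase reporter; series mostly up to about 61 µM; % is scaled to controls: 0 for no effect and ±100 for the full control effect; nearly all actives have a fitted effect of over 50% in size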)
How it was run: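 ESRE-bla HeLa cells (1,500/well) were plated overnight at 37 C and exposed to compounds for 5 hr. After the 2 hr beta-lactamase substrate read, CellTiter-Glo went into the same wells, and luminescence was read after 30 min at room temperature.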

[6] = qHTS assay to identify small molecule antagonists of the retinoid-related orphan receptor gamma (ROR-gamma) signaling pathway - cell viability counter screen (AID 1159520); also: % is scaled to controls: 0 for no effect and ±100 for the full control effect; nearly all actives have a fitted effect of over 50% in size
How it was run: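 Cytotoxicity was read from cellular ATP (CellTiter-Glo luminescence) after 16 hr at 37 C with 1 uM doxycycline induction. The inducer was added 2 hr after compound transfer to Tet-on ROR gamma CHO cells.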

[7] = target: Nuclear receptor ROR-gamma (Homo sapiens) (UniProt P51449); experiment: qHTS assay to identify small molecule antagonists of the retinoid-related orphan receptor gamma (ROR-gamma) signaling pathway (AID 1159521)
How it was run: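 Tet-on ROR-gamma CHO cells with ROR response element-luciferase reporter; compounds added 2 hr before 1 uM doxycycline induction, then 16 hr at 37 C. Antagonism scored as decreased ONE-Glo luminescence.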

[8] = qHTS assay to identify small molecule agonists of the AP-1 signaling pathway - cell viability counter screen (AID 1159525; calls by dose curve; also: nearly all actives have a fitted effect of over 55% in size)
How it was run: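 Intracellular ATP by Cell Titer Glo luminescence (30 min, RT) in the same ME-180 AP-1-bla wells after the 5 h compound exposure at 37 °C. Normalised to tetra n-octyl ammonium bromide and DMSO controls.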

[9] = qHTS assay to identify small molecule agonists of the AP-1 signaling pathway (AID 1159526; calls by dose curve; also: % is scaled to controls: 0 for no effect and ±100 for the full control effect)
[10] = target: Retinoic acid receptor RXR-alpha (Homo sapiens) (UniProt P19793); experiment: qHTS assay to identify small molecule agonists of the RXR signaling pathway (AID 1159527; calls by dose curve; also: % is scaled to controls: 0 for no effect and ±100 for the full control effect; nearly all actives have a fitted effect of over 35% in size)
Chain of Retinoic acid receptor RXR-alpha (Homo sapiens) (P19793 whole entry, looked up): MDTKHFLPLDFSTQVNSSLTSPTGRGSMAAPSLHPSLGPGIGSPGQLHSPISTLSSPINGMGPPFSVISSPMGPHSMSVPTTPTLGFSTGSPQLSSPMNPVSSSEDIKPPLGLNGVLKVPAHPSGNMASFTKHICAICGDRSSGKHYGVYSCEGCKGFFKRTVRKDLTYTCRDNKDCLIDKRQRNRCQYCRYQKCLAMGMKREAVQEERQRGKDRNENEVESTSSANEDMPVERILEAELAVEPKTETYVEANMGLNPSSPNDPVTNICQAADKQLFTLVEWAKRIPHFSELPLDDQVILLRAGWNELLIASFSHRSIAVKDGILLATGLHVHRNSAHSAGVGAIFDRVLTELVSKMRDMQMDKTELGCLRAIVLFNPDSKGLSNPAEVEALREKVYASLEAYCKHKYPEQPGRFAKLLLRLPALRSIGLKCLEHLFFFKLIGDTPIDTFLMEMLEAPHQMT
How it was run: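 GeneBLAzer RXR-alpha-UAS-bla HEK 293T cells in 2% charcoal-stripped FBS medium were exposed to compounds for 16 hr at 37 C in agonist mode. Beta-lactamase reporter read as 460/530 nm FRET ratio after 2 hr substrate loading.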

[11] = qHTS assay to identify small molecule agonists of the RXR signaling pathway - cell viability counter screen (AID 1159529)
How it was run: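 RXR-alpha-UAS-bla HEK 293T cells in medium with 2% charcoal-stripped FBS were pre-incubated 5 hr, then compound-treated 16 hr at 37 C. Viability was read by CellTiter-Glo luminescence in the same wells as the beta-lactamase assay, with tetraoctyl ammonium bromide as positive control.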

[12] = qHTS assay to identify small molecule antagonists of the retinoid acid receptor (RAR) signaling pathway - cell viability counter screen (AID 1159551); also: % is scaled to controls: 0 for no effect and ±100 for the full control effect; nearly all actives have a fitted effect of over 35% in size
How it was run: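 Cells (C3RL4) are plated, incubated overnight, dosed with compound in DMSO, then given retinol at 1 uM final. After 6 h at 37 C, CellTiter-Glo is added and luminescence read following 30 min at room temperature.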

[13] = qHTS assay to identify small molecule antagonists of the retinoic acid receptor (RAR) signaling pathway (AID 1159552)
How it was run: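 Retinol signaling pathway inhibitors screened in C3RL4 RARE-luciferase reporter cells seeded overnight at 37 C, then compounds added with 1 uM (final) retinol as pathway substrate. After 6 hr at 37 C, luciferase luminescence read after 30 min at room temperature.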

[14] = qHTS assay to identify small molecule agonists of the retinoic acid receptor (RAR) signaling pathway (AID 1159553); also: potency is read from the fitted curve at half-maximal effect; as to activation: % is scaled to controls: 0 for no effect and ±100 for the full control effect
How it was run: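 Seed C3RL4 reporter cells at 1,000 per well and incubate overnight at 37 C. Add compounds in DMSO, incubate 6 hr. Add luciferase reagent, wait 30 min at room temperature, read luminescence.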

Clc1ccccc1
inactive: Potency [1] | Potency [2] | Potency [3] | Potency [4] | Potency [5] | Potency [6] | Potency [7] | Potency [8] | Potency [9] | Potency [10] | Potency [11] | Potency [12] | Potency [13] | Potency [14]

C[C@H]1[C@@H]2Cc3ccc(O)cc3[C@@]1(C)CCN2C
inactive: Potency [1] | Potency [2] | Potency [3] | Potency [4] | Potency [5] | Potency [6] | Potency [7] | Potency [8] | Potency [9] | Potency [10] | Potency [11] | Potency [12] | Potency [13] | Potency [14]

COCc1cnc(C2=NC(C)(C(C)C)C(=O)N2)c(C(=O)O)c1 (stereo unspecified)
inactive: Potency [1] | Potency [3] | Potency [4] | Potency [5] | Potency [6] | Potency [7] | Potency [8] | Potency [9] | Potency [11] | Potency [12] | Potency [13] | Potency [14]

O=C([O-])c1ccccn1.O=C([O-])c1ccccn1.O=C([O-])c1ccccn1.[Cr+3]
inactive: Potency [1] | Potency [2] | Potency [3] | Potency [4] | Potency [5] | Potency [6] | Potency [7] | Potency [8] | Potency [9] | Potency [10] | Potency [11] | Potency [12]

COC(=O)Cc1ccccc1
inactive: Potency [1] | Potency [3] | Potency [4] | Potency [5] | Potency [6] | Potency [7] | Potency [8] | Potency [9] | Potency [11] | Potency [12] | Potency [13] | Potency [14]

CC(C)c1ccc(NC(=O)N(C)C)cc1
inactive: Potency [1] | Potency [2] | Potency [3] | Potency [4] | Potency [5] | Potency [6] | Potency [7] | Potency [8] | Potency [9] | Potency [11] | Potency [12] | Potency [13]
active: Potency [14] 13.7 µM

CON(C)C(=O)Nc1ccc(Cl)cc1
inactive: Potency [1] | Potency [3] | Potency [4] | Potency [5] | Potency [6] | Potency [7] | Potency [8] | Potency [9] | Potency [10] | Potency [11] | Potency [12] | Potency [13]

NCCc1cc(O)c(O)cc1O
active: Potency [4] 4.25 µM
inactive: Potency [2] | Potency [3] | Potency [5] | Potency [6] | Potency [7] | Potency [8] | Potency [9] | Potency [10] | Potency [11] | Potency [12]

O=C(Cc1ccccc1)c1ccccc1
inactive: Potency [1] | Potency [3] | Potency [4] | Potency [5] | Potency [6] | Potency [7] | Potency [8] | Potency [9] | Potency [10] | Potency [11] | Potency [12] | Potency [13]

O=C(O)c1ccc(=O)[nH]c1
inactive: Potency [1] | Potency [2] | Potency [3] | Potency [4] | Potency [5] | Potency [6] | Potency [7] | Potency [8] | Potency [9] | Potency [10] | Potency [11] | Potency [12]

O=C(Cc1ccccc1)OCCc1ccccc1
inactive: Potency [1] | Potency [2] | Potency [3] | Potency [4] | Potency [5] | Potency [6] | Potency [7] | Potency [8] | Potency [9] | Potency [10] | Potency [11] | Potency [12] | Potency [13]

CCCC(C)(COC(N)=O)COC(=O)NC(C)C (stereo unspecified)
inactive: Potency [1] | Potency [2] | Potency [3] | Potency [4] | Potency [5] | Potency [6] | Potency [7] | Potency [8] | Potency [9] | Potency [10] | Potency [11] | Potency [12]

C[N+]1(CCC(C(N)=O)(c2ccccc2)c2ccccc2)CCCCC1
inactive: Potency [2] | Potency [3] | Potency [4] | Potency [5] | Potency [6] | Potency [7] | Potency [8] | Potency [9] | Potency [10] | Potency [11] | Potency [12] | Potency [14]

OCCSSCCO
inactive: Potency [1] | Potency [2] | Potency [3] | Potency [4] | Potency [5] | Potency [6] | Potency [7] | Potency [8] | Potency [9] | Potency [10] | Potency [11] | Potency [12]

CCCCC(CC)COC(=O)c1c(Br)c(Br)c(Br)c(Br)c1C(=O)OCC(CC)CCCC (stereo unspecified)
inactive: Potency [1] | Potency [2] | Potency [3] | Potency [4] | Potency [5] | Potency [6] | Potency [7] | Potency [8] | Potency [9] | Potency [10] | Potency [11] | Potency [12] | Potency [14]

CCCCCCCCCCCCN=C(N)N
inactive: viability change, negative = cytotoxic [2] -22.1% [at 3.11 µM] | activity, negative = cytotoxic [3] -2.48% [at 3.12 µM] | activation [4] 0.217% [at 3.11 µM] | activity change, negative = cytotoxicity [5] 5.11% [at 3.11 µM] | activity, negative = cytotoxicity [6] -5.37% [at 3.27 µM] | activity change, negative = inhibition [7] -12% [at 3.27 µM] | viability change, negative = cytotoxic [8] -1.76% [at 2.72 µM] | activation [9] 1.6% [at 2.72 µM] | activation [10] 1.85% [at 2.71 µM] | activity change, negative = cytotoxicity [11] -15.3% [at 2.72 µM] | activity change, negative = cytotoxicity [12] 2.05% [at 3.27 µM] | activation [14] -2.89% [at 3.75 µM]

CCc1ccccc1N
inactive: Potency [1] | Potency [2] | Potency [3] | Potency [4] | Potency [5] | Potency [6] | Potency [7] | Potency [8] | Potency [9] | Potency [10] | Potency [11] | Potency [12] | Potency [13]

CCOP(=O)(O)C(N)=O
inactive: Potency [1] | Potency [2] | Potency [3] | Potency [4] | Potency [5] | Potency [6] | Potency [7] | Potency [8] | Potency [9] | Potency [10] | Potency [11] | Potency [12] | Potency [14]

C=CCOCC1CO1 (stereo unspecified)
inactive: Potency [1] | Potency [2] | Potency [3] | Potency [4] | Potency [5] | Potency [6] | Potency [7] | Potency [8] | Potency [9] | Potency [10] | Potency [11] | Potency [12]

CC(C)OC(=O)Cc1ccccc1
inactive: Potency [1] | Potency [2] | Potency [3] | Potency [4] | Potency [5] | Potency [6] | Potency [7] | Potency [8] | Potency [9] | Potency [10] | Potency [11] | Potency [12]

C[N+](C)(C)CCOC(=O)C(O)(c1ccccc1)c1ccccc1
inactive: Potency [1] | Potency [2] | Potency [3] | Potency [4] | Potency [5] | Potency [6] | Potency [7] | Potency [8] | Potency [9] | Potency [10] | Potency [11] | Potency [12] | Potency [14]
